# Test results from PubChem BioAssay AID652257 (The Scripps Research Institute Molecular Screening Center, 2013).
# Out of some 370,000 compounds screened, about 4,800 (1.3%) were called active. This excerpt belongs to a sample that is enriched for actives. A number with no mark means an inactive call.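 How the source made its calls: active means inhibition above about 21% made by adding two undisclosed values (limit read from the data); inactive means the rest.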
# Biological target: Protein arginine N-methyltransferase 1 (Homo sapiens) (UniProt Q99873)
# Assay: human PRMT1 activity-probe blockers – biochemical, fluorescence polarization, primary screen (AID 652257)
# Settings: recombinant PRMT1, activity-based probe fluorescence polarization; at 2.79 µM; hits give high values
# Chain of Protein arginine N-methyltransferase 1 (Homo sapiens) (Q99873 whole entry, looked up): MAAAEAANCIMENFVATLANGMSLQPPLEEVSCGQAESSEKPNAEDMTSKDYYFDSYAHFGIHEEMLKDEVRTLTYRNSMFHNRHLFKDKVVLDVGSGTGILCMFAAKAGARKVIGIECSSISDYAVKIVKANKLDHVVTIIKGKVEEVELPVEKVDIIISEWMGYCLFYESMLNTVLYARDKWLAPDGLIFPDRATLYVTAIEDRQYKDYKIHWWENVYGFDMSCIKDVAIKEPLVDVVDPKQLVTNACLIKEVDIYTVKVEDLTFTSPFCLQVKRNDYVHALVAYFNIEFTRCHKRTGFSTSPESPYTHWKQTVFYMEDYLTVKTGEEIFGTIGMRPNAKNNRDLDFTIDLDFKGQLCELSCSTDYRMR
row,Compound,inhibition
1,CCC(c1ccc(NC(=O)OC(C)(C)C)cc1)c1cc(OC)cc(OC)c1 (centres undefined),0.65%
2,COc1ccc(C(=O)NN2C(=O)C3C(c4ccccc4)C=CC(c4ccccc4)C3C2=O)cc1 (centres undefined),-3.24%
3,CCN(CC)C(=O)c1nc[nH]c1C(=O)N(C)Cc1ccccc1,0.76%
4,COc1ccc(C(=O)Nc2c(N)nc(SCC(=O)Nc3ccc(C(C)=O)cc3)[nH]c2=O)cc1,0.6%
5,CSc1cc(C)[nH]c(=O)n1,2.31%
6,O=S(=O)(Cc1nnnn1-c1ccc(Br)cc1)c1ccc(F)cc1,-3.12%
7,Nc1ccccc1C(=O)NC1CCCCNC1=O (centres undefined),-3.31%
8,CCc1cccc(CC)c1N1C(=O)CC(Sc2ccccc2N)C1=O (centres undefined),-1.17%
9,CC(NCc1nc2ccccc2n1C)C12CC3CC(CC(C3)C1)C2 (centres undefined),5.86%
10,CN(CCOc1ccccc1)C(=O)c1cc(-c2ccco2)nc2ccccc12,29.2% (active)
11,COc1ccc(Cn2cc(COC(=O)N(C)Cc3ccccc3)nn2)cc1,-6.72%
12,CCc1ccc(-n2c(=S)sc3c(=O)n(-c4ccccc4OC)c(=S)[nH]c32)cc1,84.4% (active)
13,COc1ccc(C(=O)NC(=O)CSc2nnc(-c3ccco3)n2-c2ccccc2)cc1,4.1%
14,O=C(Cc1ccccc1)NCC1OCCc2ccccc21 (centres undefined),0%
15,CNC(=S)NNC(=O)c1ccc(N(C)C)cc1,-0.78%
16,COc1ccc(C(=O)N2CCN(c3ccc(C(C)=O)cc3F)CC2)cc1S(=O)(=O)NC1CC1,2.01%
17,COC(=O)[C@@]1(Sc2ccc(C)cc2)CC(=O)N(c2cccc(SC)c2)[C@@H]1c1ccccc1,4.3%
18,O=C(C1CC(=O)N(c2ccc(F)cc2)C1)N1CCN(c2ccccc2)CC1 (centres undefined),-0.62%
19,COCC1CCN(C(=O)c2ccc3oc(Cc4ccccc4)nc3c2)C1 (centres undefined),-0.25%
20,COc1ccc(NC2=CC(=S)NC(C)(C)C2)cc1,33.8% (active)
21,Cc1nnc(SCC2=C(C(=O)O)N3C(=O)C(NC(=O)Cn4nc(C)c(Cl)c4C)C3SC2)s1 (centres undefined),34.1% (active)
22,CN(C(N)=NC(=O)/C=C/c1ccccc1)C(C#Cc1ccccc1)Cc1ccccc1 (centres undefined),-2.71%
23,CCOc1ccc(C(=O)CCC(=O)NC2=NCCS2)cc1,0.3%
24,COc1ccc(C(C#N)Nc2ccccc2C)cc1 (centres undefined),1.86%

row,Compound,inhibition
1,Nc1c(C(=O)c2cccs2)sc2nsc(SCCN3CCCCC3)c12,25.1% (active)
2,Cc1ccc(-c2nn(-c3cccc(F)c3)cc2CNCCc2ccncc2)o1,-2.78%
3,Cc1cc(=O)[nH]c(SCC(=O)Nc2ccc(F)cc2F)n1,-0.33%
4,CN1C(=O)C(Br)(Br)CC1c1cccnc1 (centres undefined),1.18%
5,COC1=C[C@H](C(=O)NCCNC(C)=O)[C@H](C)[C@@H](c2ccccc2)CC1=O,0.29%
6,COC(=O)C[C@H]1CC[C@H]2[C@H](COc3ccc(NC(=O)C4CC4)cc3C(=O)N2C)O1,1.52%
7,CN(CC(=O)NC1CCCC1)S(=O)(=O)c1cnc[nH]1,-5.5%
8,O=C(O)CCC(=O)N(Cc1ccccc1)Cc1ccccc1,-4.57%
9,O=C(Nc1cc(C(F)(F)F)ccc1Cl)c1cc2nc3c(c(C(F)(F)F)n2n1)CCCC3,-0.92%
10,CCOC(=O)C1(Cc2ccc(Cl)cc2)CCN(C(=O)C2=NNC(=O)CC2)CC1,3.16%
11,COc1ccccc1NC(=O)COC(=O)COc1ccccc1F,-0.97%
12,c1ccc(C(=NNc2nc3ccccc3s2)c2ccccn2)cc1,27.5% (active)
13,Cc1noc(C)c1C(=O)OC(C)C(=O)Nc1ccc2c(c1)OCO2 (centres undefined),-4.06%
14,O=S(=O)(Nc1n[nH]c(C(F)(F)F)n1)c1ccccc1,-0.91%
15,CCCCNC(=O)C[C@H]1C(=O)N(Cc2ccc(OC)cc2)C2=CCCC[C@@]21C(=O)OCC,2.73%
16,O=C(COc1ccc(Cl)cc1[N+](=O)[O-])N1CCCCC1,-4.9%
17,COc1cc(NC(=S)N2CCCC(C)C2)c(OC)cc1Cl (centres undefined),40.8% (active)
18,O=C(NCc1ccccc1)[C@@H]1CCCN1C(=O)[C@H]1CCCN1C(=O)c1cccc(Cl)c1,-3.52%
19,COc1ccc(N=C2C=CC(=O)O2)cc1,48.5% (active)
20,CC(=NC1CCN(Cc2ccccc2)CC1)c1c(O)[nH]c(=O)[nH]c1=O,1.82%
21,C=CCn1c2c(c3ccccc31)CCC2,0.09%
22,CCCN(CCC)S(=O)(=O)c1cc2c(cc1Br)CCN2C(=O)CC,-3.61%
23,O=C(Cn1cnc2ccccc21)N/N=C/c1ccco1,-1.39%
24,CSc1nc(C)cc(SC(C(C)=O)C(=O)Nc2ccccc2)n1 (centres undefined),73.7% (active)

row,Compound,inhibition
1,CCOC(=O)[C@]12CCCCC/C=C\1N(Cc1ccc(OC)cc1)C(=O)[C@H]2CC(=O)NCc1ccc(C)o1,11.7%
2,COc1cccc(N2CC(NS(=O)(=O)c3cccs3)CC2=O)c1 (centres undefined),0.96%
3,O=C(O)CCN1C(=O)CC2(CCCCC2)C1=O,0.48%
4,COc1ccccc1C(=O)CSc1nnc(-c2ccccn2)n1-c1ccccc1,-1.16%
5,Cc1ccccc1NC(=O)COC(=O)c1ccc(Sc2ncn[nH]2)c([N+](=O)[O-])c1,-0.43%
6,COc1ccc(C)cc1NC(=O)CSc1nc(SC)ns1,16%
7,O=C(COc1cc(Cl)c(Cl)cc1Cl)NCCc1ccccn1,-6.02%
8,CC(C)(C)C1C/C(=C/c2ccco2)C(=O)/C(=C/c2ccco2)C1 (centres undefined),24.6% (active)
9,CCOC(=O)c1ccccc1NC(=O)CSc1nc2c(sc(=S)n2CC)c(=O)[nH]1,19%
10,CCN1CCN(C(=O)N[C@@H](C(=O)N[C@@H]2C(=O)N3C(C(=O)O)=C(CSc4nnnn4C)CS[C@H]23)c2ccc(O)cc2)C(=O)C1=O,28.5% (active)
11,COc1ccccc1OCCC(=O)OCC(=O)NCc1ccccc1,0.43%
12,Cc1ccc(C)c(NC(=O)CCS(=O)(=O)c2ccccc2)c1,10%
13,COc1ccc(C(=O)Nc2c(Cl)cc(Cl)cc2C(=O)N2CCC(C)CC2)cc1,1.04%
14,CCOC(=O)Cc1csc(SCC(=O)Nc2ccc(C)cc2F)n1,1.96%
15,COC(=O)C1CN(Cc2ccc(F)cc2)CCS(=O)(=O)N1Cc1ccc(Cl)cc1 (centres undefined),0.79%
16,COc1ccc(N=Nc2c(-c3ccc(OC)cc3)[nH]oc2=O)cc1,-0.55%
17,CNc1nc(=O)n(C2CCCO2)cc1C (centres undefined),4.11%
18,COc1ccc(C2NC(=O)C(=O)/C2=C(\O)c2ccc(Cl)cc2)cc1OC (centres undefined),1.92%
19,S=c1[nH]c2ccccc2c2ccccc12,13.6%
20,COc1ccc(N2CCN(CCNS(=O)(=O)c3ccc(Cl)s3)CC2)cc1,-1.47%
21,CCN(CC)CCCC(C)n1c2nc(=O)[nH]c(=O)c-2nc2cc(Cl)ccc21 (centres undefined),161% (active)
22,COc1ccc(Cl)cc1-c1cc(C(=O)Nc2cc(OC)c(OC)c(OC)c2)[nH]n1,-1.28%
23,Cc1cccc(CCNC(=O)Cn2ncc3c([nH]c4ccc(C)cc43)c2=O)c1,-0.97%
24,CCc1c(C)c2ccc(OC3CCCCC3=O)cc2oc1=O (centres undefined),-0.12%

row,Compound,inhibition
1,S=c1[nH]nc2c3c4c(sc3ncn12)CCCC4,40.6% (active)
2,O=C(NCCOc1cccnc1)c1ccc(OC2CCN(Cc3ccccn3)CC2)cc1,3.52%
3,CC(=O)Nc1cccc(-c2cc(NC=O)c3ncc(-c4ccc(F)c(Cl)c4)n3c2)c1,2.68%
4,CC(=O)N1CCCc2cc(S(=O)(=O)N3CCCC(C(=O)N4CCN(c5cccc(Cl)c5)CC4)C3)ccc21 (centres undefined),-1.42%
5,O=C(CCN1CCc2ccccc2C(O)(c2ccccc2)C1)c1ccc2c(c1)OCCO2 (centres undefined),51.5% (active)
6,COC(=O)[C@]12C[C@H](CC(=O)N3CCOCC3)C(=O)N(Cc3ccc(Cl)cc3Cl)C1=C[C@H](C(C)C)O[C@@H]2C1CC1,3.55%
7,O=C1OC(NC(=O)c2ccccc2)C(N2CCOCC2)=C1Cl (centres undefined),0.25%
8,COc1ccc(NC(=O)c2ccc(C#CC(C)(C)O)cc2)cc1,25.5% (active)
9,CC(=O)OC12CCCN(C1)/C(=C/c1ccncc1)C2 (centres undefined),-0.73%
10,COc1cccc(NC(=O)COC(=O)/C=C/c2ccco2)c1,34.6% (active)
11,CCN(CC)c1ccc2oc(=O)c(C)nc2c1,46.6% (active)
12,CC1(C)NC(=O)N(CC(=O)Nc2ccc(-c3ccccc3)cc2)C1=O,-1.42%
13,N#Cc1c(N2CCCCC2)nc(N)c2c(N)nc(SCC(=O)O)cc12,29.1% (active)
14,C[C@@H]1CN([C@@H](C)CO)C(=O)c2cccc(NC(=O)Nc3cccc4ccccc34)c2O[C@H]1CN(C)S(=O)(=O)c1ccccc1F,-7.41%
15,C=CCN(Cc1ccc2c(c1)OCO2)C(C#CC1CC1)C(C)(C)C (centres undefined),1.88%
16,CC(CCN1CCC(C(O)(c2ccccc2)c2ccccc2)CC1)Oc1ccc([N+](=O)[O-])cc1Cl (centres undefined),-5.87%
17,O=C(Nc1cccc(F)c1)c1cc(-c2ccco2)nc2ccccc12,30.3% (active)
18,COC(C[C@@H](O)[C@H](C)[C@H](O)COCc1ccccc1)OC,-0.18%
19,CN(C)S(=O)(=O)c1cccc(C(=O)N/N=C\c2ccco2)c1,-2.34%
20,CCOC(=O)C1=C(C)NC2=C(C(=O)CC(C)(C)C2)C1c1ccc2c(c1)OCO2 (centres undefined),-1.8%
21,Cc1cccc(C(=O)Nc2c(-c3ccc(F)cc3)nc3ncccn23)c1,1.66%
22,Fc1ccc(COc2ccc(-c3nnco3)cc2)cc1,2.4%
